Consider 13 compounds from PubChem BioAssay (NCI).

Compounds without any hit were thinned out: in the full panel of roughly 83,000, 20% have a hit.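 Step 1: grow cells in 96-well plates. Step 2: add test compound at a single concentration. Step 3: incubate 48 h. Step 4: record percent growth.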 A number with no mark means an inactive call. The source made the active and inactive calls. The calls were made as follows: active = growth percent below 10; inactive = the rest.

What all share (assay): NCI-60 one-dose screen, 48 h (100 = growth as untreated, 0 = no growth, -100 = all killed)
Holding throughout (conditions): 10 µM unless noted

Test [1] concerns SK-MEL-2 melanoma.
Test [2] relates to EKVX NSCLC.
The test system of test [3] is SN12C renal.
Test [4] deals with UO-31 renal.
The subject of test [5] is TK-10 renal.
Test [6] relates to ACHN renal.
Test [7] relates to CAKI-1 renal.
Test [8] relates to A498 renal.
For test [9], the system named is CCRF-CEM leukemia.
Test [10] deals with MOLT-4 leukemia.

Regarding `COc1ccc(-c2cc(-c3ccc(Cl)cc3)c(C#N)c(=O)n2CCCCC(=O)Nc2ccccc2N)cc1`, the growth in [1] is 79.7%; in test [2] it was 47.3%; in test [3], 42.3%; in test [4], 33.4%; in test [5] it was 102%; in test [6] it was 51.6%. Besides, the growth in test [7] was 1.45% (active); in test [8] it was 20.9%; in test [9], 42.5%; in test [10] it was 47.8%.

In the case of `CS(=O)(=O)Nc1cc(-c2ccc3ncnc(Nc4c(Cl)ccc5c4OCO5)c3c2)cnc1Cl`, the growth is -65.7% (active) in test [1]; -34.1% (active) in test [2]; 9.89% (active) in test [3]; -71.4% (active) in [4]; -59.4% (active) in test [5]; 11.7% in test [6]. In addition, the growth in test [7] is -30.4% (active); in test [8], -65.3% (active); in test [9] it was 11.9%; in [10] it was -15.1% (active).

Consider `COc1ccc(-c2nc3c(c(-c4ccccc4)nn3-c3ccccc3)c(-c3ccc(N4CCN(C)CC4)cc3)c2C#N)cc1`, for which the growth in [1] is 106%; in test [2], 104%; in test [3], 93.7%; in [4], 76.2%; in test [5] it was 99%; in test [6], 95.3%. Also, the growth in test [7] is 90%; in test [8], 99.6%; in test [9], 85.3%; in [10] it was 69.4%.

In the case of `CN1CCN(Cc2ccc3c(NNC(=O)c4ccccc4)nc4cc(F)ccc4n23)CC1`, the growth in [1] was 57.7%; in test [2] it was 21.5%; in [3], 17.2%; in [4], 7.31% (active); in test [5], 30%; in test [6], 11.5%. For the same compound, the growth in [7] is 11.8%; in [8], -7.93% (active); in [9], 12.2%; in [10], 12%.

As to `Clc1ccc(Sc2cnc(-c3ccccc3)o2)cc1`, the growth in test [1] was 100%; in test [2] it was 98.5%; in [3], 101%; in test [4] it was 78.4%; in test [5], 85.1%; in test [6], 99.7%. The growth in [7] is 90.2%; in test [8], 63.5%; in test [9] it was 99.2%; in [10], 100%.

`CCn1c(SCC(=O)c2ccc(Br)cc2)nnc1-c1ccncc1`: the growth in [1] was 104%; in [2] it was 102%; in test [3], 107%; in test [4], 91.4%; in [5], 116%; in test [6], 109%. For the same compound, the growth in [7] was 95.6%; in test [8] it was 91.1%; in test [9], 108%; in [10], 101%.

Regarding `Brc1ccc2[nH]cc(-c3nonc3-c3c[nH]c4ccccc34)c2c1`, the growth in [1] is 54%; in test [2], 28.4%; in [3], 57.1%; in test [4], 30.4%; in [5], 41.7%; in test [6], 34.2%. The growth in [7] is 25.3%; in test [8] it was 43%; in test [9], 38.8%; in test [10] it was 27%.

With `Cc1ccccc1Cn1cnc2ccc(-c3cc(NC(=O)c4ccc(NC5CCN(C)CC5)cc4)n[nH]3)cc21`, the growth was 98.3% in [1]; 91.9% in test [2]; 29.7% in test [3]; 89.2% in test [4]; 105% in test [5]; 107% in test [6]. The growth in test [7] is 68.6%; in test [8], 47.8%; in test [9], 72%; in test [10] it was 43%.

Turning to `Cn1ccnc1C(=O)C(=O)Nc1ccc(CC(=O)Nc2ccccc2)cc1`, the growth was 123% in [1]; 102% in test [2]; 103% in test [3]; 85.7% in [4]; 116% in test [5]; 107% in [6]. The growth was 93.3% in [7], 103% in test [8], 105% in [9] and 107% in test [10].

Take `C=C1C(=O)O[C@H]2[C@H]1CC/C(COC(=O)NCc1ccc(Cn3c(=O)sn(CCI)c3=O)cc1)=C\CC[C@@]1(C)O[C@@H]21`: the growth is 73.9% in test [1]; 91% in test [2]; 70.3% in test [3]; 68.3% in test [4]; 0.429% (active) in test [5]; 27.7% in [6]. For the same compound, the growth was 7% (active) in [7], 120% in test [8], -16.1% (active) in test [9] and -6.69% (active) in test [10].

Regarding `O=C1Nc2ccc(I)cc2C1=O`, the growth was 85.4% in test [1]; 102% in test [2]; 98% in [3]; 77.9% in test [4]; 140% in test [5]; 103% in [6]. Further, the growth was 64.5% in test [7], 122% in [8], 119% in test [9] and 102% in [10].

Regarding `N#C/C(=C\c1ccc(Br)cc1)n1nnc2ccc(F)cc21`, the growth in test [1] was 13.8%; in test [2], 49.9%; in test [3], -51.2% (active); in test [4], -36.4% (active); in [5], -3.76% (active); in [6], -37.9% (active). Moreover, the growth is -4.59% (active) in test [7], -15.6% (active) in [8], -10.2% (active) in test [9] and -20% (active) in test [10].

Take `C=C(CNCCc1ccc(O)cc1)[C@@H]1CC[C@]2(CO)CC[C@]3(C)[C@H](CC[C@@H]4[C@@]5(C)CCC(NCCO)C(C)(C)[C@@H]5CC[C@]43C)[C@@H]12` (stereo not given in full): the growth in [1] was -81% (active); in test [2], -52.1% (active); in test [3] it was -70.3% (active); in test [4], -96.1% (active); in [5] it was -80.6% (active); in [6] it was -60.8% (active). Further, the growth was -77.2% (active) in test [7], 69.3% in test [8], -19.7% (active) in [9] and -19.2% (active) in [10].
